MRP reversal: reverses drug resistance mediated by MRP | H69AR cells + 2 uM doxorubicin, CellTiter-Glo, 72 h | differential viability (reversal), % at 10 µM | 0.04% of 85,000 active;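 active = viability drop by adding the cancer drug above about 55%, with treated viability meeting a 40% cutoff, limit read from the data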;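 also: viability without doxorubicin minus viability with 2 µM doxorubicin for each compound; larger differential means the compound sensitizes cells more to doxorubicin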
MRP1 act: MRP-1 activation | 0.61% of 140,000 active | H69AR cells + doxorubicin, viability rescue, CellTiter-Glo | viability increase, % at 10 µM;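 active = viability gain under doxorubicin at or above a set limit, the compound median plus 3 SD, cut at about 4.7% in these data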;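 also: MRP-1 overexpressing cells given doxorubicin 25 µM after compound pretreatment; 18-22 h compound pretreatment then 72 h with doxorubicin before readout; 0% = doxorubicin-only wells and 100% = vehicle-treated cells without doxorubicin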
The depositor's hits bear a star; . = no result given. This excerpt belongs to a sample that is enriched for hits.

SMILES | MRP reversal | MRP1 act
Cc1cc(C)c(S(=O)(=O)c2ccccc2)c(Cl)n1 | . | -1
O=C(c1ccc(=O)[nH]c1)N(Cc1cccs1)C1(C(=O)NC2CCCC2)CCCCC1 | . | -1
COc1cccc(/C=N/n2nnc3c(cnn3-c3ccccc3)c2=O)c1 | . | 0
CCOc1ccc(OCc2ccc(C(=O)N3N=C(C(F)F)CC3(O)C(F)F)o2)cc1 (stereo not drawn) | . | -1
CCOC(=O)C1CCCN(C(=S)Nc2ccc(C)cc2C)C1 (stereo not drawn) | . | -1
Cc1cccc(-c2cc3nc(C)cc(N4CC(C)CC(C)C4)n3n2)c1 (stereo not drawn) | 8 | 5.1*
Cc1cccc(-n2ncc3c(N4CC(C)CC(C)C4)ncnc32)c1 (stereo not drawn) | -6 | 5.3*
Cc1nc(=O)c(-c2ccccc2)c(C)n1-c1ccc(C(=O)O)cc1 | -5 | 9.1*
CO/N=C(\c1nonc1N)N1CCN(c2ccc(Cl)cc2[N+](=O)[O-])CC1 | . | 0
COc1ccc(C(C)=O)cc1CSc1nnc(Nc2ccc(C)cc2C)s1 | . | 1
Cn1c(=O)c2c(n(Cc3ccccc3)c1=O)NC(=O)C2CC(=O)NCc1cccc(Cl)c1 (stereo not drawn) | 5 | -3
CC(C)Cn1ccc(=O)n(CC(C)C)c1=O | . | -1
COc1ccc2c(Cl)c(C(=O)NCCCn3ccnc3)sc2c1 | 79* | -3
COc1ccc(N2C(=O)CC(N3CCC(O)(c4ccc(Br)cc4)CC3)C2=O)cc1 (stereo not drawn) | 10 | -1
CCOc1ccccc1/C=C(/NC(=O)c1ccccc1)C(=O)N(CC)CC | . | -2
Cc1csc(NC(=O)c2cc3c(C)nn(Cc4ccccc4Cl)c3s2)n1 | . | 5.0*
CCOC(=O)CSc1nc(N)nc(C)c1Br | 4 | 19*
COc1cc(OC)c2c(c1)C(=O)c1cc(OC)cc(OC)c1C2=O | . | -5
CCCn1c(=O)c(C(=O)NNS(=O)(=O)c2ccc(Cl)cc2)c(O)c2ccccc21 | . | -3
Cc1ccc(NC(=O)CC2SC(=NCC3CCCO3)NC2=O)cc1Cl (stereo not drawn) | . | -1
Cc1ccc(S(=O)(=O)N/N=C\c2cn(-c3ccccc3)nc2-c2ccccc2)cc1 | . | 6.2*
COc1cccc(/C=N/n2cnc3ccccc32)c1OC | -49 | -2
CCOC(=O)C1CCCN(Cc2ccc(OC)cc2OC)C1 (stereo not drawn) | 0 | 30*
O=C(NCc1ccccc1)NC1(C(=O)N2CCN(c3ccccc3)CC2)CCCCC1 | 10 | -1
CCCCCC(=O)N/N=C/c1cc(Br)c(O)c(OC)c1 | . | -3
SMILES | MRP reversal | MRP1 act
CCOC(=O)c1c(NC(=O)c2cnn3c2NC(c2cccc(OC)c2)CC3C(F)(F)F)sc2c1CCCC2 (stereo not drawn) | . | -1
CC(C)c1ccc(NC(=O)COc2nncc3ccccc23)cc1 | . | 2
CC(C)CNC(=S)NC1CC2CCCC(C1)N2Cc1cccs1 (stereo not drawn) | . | -3
O=C(COc1ccccc1Br)NCCc1nc2ccccc2[nH]1 | . | -1
CCCNC(=O)c1oc2ccc3c(c2c1C)C(=O)CC(C)(C)O3 | 14 | 7.1*
CC(SC1=NCCS1)C(=O)Nc1nnc(-c2ccc(Br)cc2)s1 (stereo not drawn) | -26 | 5.8*
COc1ccc(NC2=Nc3cccc4cccc2c34)cc1 | . | -3
CCOC(=O)Nc1ccc(C)cc1C | 6 | -2
CCCn1c(SCC#N)nc2c(c1=O)C1(CCCC1)Cc1ccccc1-2 | 4 | -4
Cc1ccc(S(=O)(=O)N(C)C)cc1-n1c(SCC(=O)Nc2ccc(F)c(F)c2F)nc2ccccc2c1=O | . | -4
CC(/C=C1\SC(=S)N(CCCC(=O)Nc2ccc(C(=O)O)cc2)C1=O)=C\c1ccccc1 | . | 13*
CCC1=NN(C(=O)c2ccc(Br)cc2)C(O)(c2ccc(C)cc2)C1 (stereo not drawn) | . | 0
O=C(Nc1nc(-c2ccccc2)cs1)c1ccc(Br)o1 | . | 6.9*
CCn1c(CSCc2ccc(F)cc2)nnc1SCC(=O)N1CCN(c2ccccc2)CC1 | . | 1
CCc1nnc(NC(=O)c2ccc(S(=O)(=O)N3CCCCC3C)cc2)s1 (stereo not drawn) | 24 | 1
Cc1cc(/C=C(\C#N)C(=O)OCC(=O)NC(=O)NC(C)(C)C)c(C)n1CCC(C)C | 57* | -3
COc1ccc(C2OCC3(CO2)SC(=O)NC3=O)cc1 (stereo not drawn) | . | -2
O=C(Nc1ncc(Cc2ccccc2Cl)s1)c1ccc([N+](=O)[O-])cc1 | . | 1
Cc1c(NC(=O)CSc2ccc(Cl)cc2)cccc1-c1nc2ncccc2o1 | . | 6.2*
CCC(C)c1ccc2oc(-c3ccc(NC(=O)c4ncn[nH]4)cc3)nc2c1 (stereo not drawn) | -10 | -1
Cc1csc(NC(=O)C2CCCN(S(=O)(=O)c3ccc(Br)s3)C2)n1 (stereo not drawn) | -13 | 0
CC(C)[C@H](NC(=O)c1ccccc1)C(=O)OCC(=O)/C=C1/N(C)c2ccccc2C1(C)C | . | 4.8*
CCOc1ccc(-c2nc(CSCC(=O)NC3CCCc4ccccc43)c(C)o2)cc1 (stereo not drawn) | -5 | 1
Cc1ccccc1NC(=O)CC1SC(=O)N(c2ccccc2)C1=O (stereo not drawn) | 8 | 5.4*
COc1cccc(CNC(=O)CCNC(=O)Cn2ccc3ccccc3c2=O)c1 | . | -1
SMILES | MRP reversal | MRP1 act
COC(=O)CSc1nc(NC(C)=O)nc(C)c1Br | 6 | -1
CN=c1scc(-c2cccs2)n1/N=C/c1ccc(O)c(O)c1O | . | -5
COc1ccc(-c2c(C)[nH]n3c(=O)c(Cc4ccccc4)c(C)nc23)cc1 | . | -2
CSc1ncc(Cl)c(C(=O)Nc2nnc(SC)s2)n1 | 1 | 9.1*
CC(=O)/C(C#N)=C1\NC(=O)C(Cc2ccccc2Cl)S1 (stereo not drawn) | 3 | 1
Cc1ccc(S(=O)(=O)N2CCCOC2CNC(=O)C(=O)NCc2cccs2)cc1 (stereo not drawn) | . | -1
O=C(Nc1cccc(Cl)c1)Nc1nnc(CC2=CCCCC2)s1 | . | -3
CCOc1ccccc1N(CC(=O)O)S(=O)(=O)c1ccccc1 | -5 | 4.8*
CC1CCC/C(=C(\C#N)c2nc(-c3cc4ccccc4oc3=O)cs2)C1 (stereo not drawn) | . | 5.2*
Cc1cc(C)c(NC(=O)C(C)c2cccc(C(=O)c3ccccc3)c2)c(C)c1 (stereo not drawn) | . | 0
O=C1CC(N2CCC(O)(c3ccc(Br)cc3)CC2)C(=O)N1c1ccc(Cl)cc1 (stereo not drawn) | . | 6.3*
CCOP(=O)(OCC)C(NC(=O)Nc1ccc(Cl)cc1)C(=O)N(CC)CC (stereo not drawn) | . | 8.9*
CC(C)(C)NC(=S)NCc1ccco1 | . | 0
Cc1ccc(-c2nn(-c3ccccc3)cc2/C=N/NS(=O)(=O)c2ccccc2)cc1 | . | 3
CCCCC(=O)O[C@]1(C(=O)CO)CC[C@H]2[C@@H]3CCC4=CC(=O)CC[C@]4(C)[C@H]3[C@@H](O)C[C@@]21C | 4 | 1
Cc1cccc(NC(=O)c2cccc(NS(=O)(=O)c3ccc(Cl)cc3)c2)c1 | . | 0
O=C(CCCN1C(=O)c2ccccc2C1=O)NCCN1C(=O)S/C(=C\c2cccs2)C1=O | . | 0
Cc1ncsc1CCSc1nc2ccccc2c(=O)n1C | . | -2
COc1ccc2cc(-c3cc(C(=O)O)c4ccccc4n3)ccc2c1 | . | 6.5*
COc1ccc(S(=O)(=O)Nc2nc3ccccc3nc2NCc2ccc3c(c2)OCO3)cc1 | . | 1
Cc1nc2ccc(NC(=O)Cc3ccc4c(c3)OCCO4)cc2s1 | . | 2
COc1ccccc1/C=N\N=C(\N)c1ccccn1 | . | -1
COc1nc(C#N)nc(N(C)C)n1 | 10 | 0
Cc1c(Cl)cccc1NC(=O)CCCN1C(=O)CCC1=O | -9 | -2
CCOC(=O)N1CCC2(CC1)CC(=O)c1c(ccc3oc(C(=O)O)c(C)c13)O2 | -5 | 0
O=C(CSc1nc2c(c(=O)[nH]1)CCC2)Nc1cccc(Cl)c1 | 4 | -2
Cc1cnc(C(=O)Nc2nccs2)cn1 | 4 | -2

Screens deposited in PubChem by SRMLSC.
